{"source": "PubChem BioAssay (EPA / NIEHS)", "note": "Active and inactive are the calls of the source. The calls were made as follows: active = hit-call score of the fitted dose curve at least 0.9, where 1 is the maximum; inactive = score below 0.9.", "data": [{"read-out": "Human Leukocyte Antigen - DR isotype (HLADR), HLA-DRA (gene 3122)", "assay": "BSK_3C_HLADR: BioMAP Diversity Plus: 3C Assay for Human Leukocyte Antigen - DR isotype (HLADR) Biomarker Activity (AID 2283019)", "details": "primary human endothelial cells (HUVEC); actives raise or lower the signal", "experimental": "BSK_3C is a cell-based, multiplexed-readout assay that uses umbilical vein endothelium, a human vascular primary cell, with measurements taken at 24 hours after chemical dosing in a 96-well plate.BSK_3C_HLADR is an assay component measured in the BSK_3C assay. It measures HLA-DR antibody related to regulation of gene expression using ELISA technology.Data from the assay component BSK_3C_HLADR was analyzed into 1 assay endpoint. This assay endpoint, BSK_3C_HLADR, was analyzed with bidirectional fitting relative to DMSO as the negative control and baseline of activity. Using a type of binding reporter, gain or loss-of-signal activity can be used to understand changes in the signaling as they relate to the gene HLA-DRA. Furthermore, this assay endpoint can be referred to as a primary readout, because this assay has produced multiple assay endpoints where this one serves a signaling function. To generalize the intended target to other relatable targets, this assay endpoint is annotated to the cell adhesion molecules intended target family, where the subfamily is MHC Class II.\nThe levels of cell surface (or secreted, indicated by the prefix \"s\") biomarker endpoints were measured by ELISA. Overt cytotoxicity to cells in confluent adherent cultures (all systems other than the BT system) was assessed by measuring total protein levels using sulforhodamine B (SRB) staining in parallel cultures at the time of biomarker measurements, indicated as SRB endpoints. For proliferation assays for adherent cell types, individual cell types are cultured at sub-confluence and relative cell numbers quantified by SRB staining at time points optimized for each system (48 h: 3C and CASM3C systems; 72 h: BT and HDF3CGF systems; 96 h: SAg system). SRB was performed by staining cells with 0.1% SRB after fixation with 10% TCA and reading wells at 560 nm.Viability and proliferation of PBMC (T cells) was quantified by Alamar Blue reduction for the SAg and BT systems. For PBMC viability (referred to as PBMC Cytotoxicity within the assay endpoint names), cells were plated (75,000/well in a 96-well plate) and then chemical samples added for 1 h before addition of activators, SEB and TSST-1 (20 ng/mL final concentration each). Cells were incubated for 90 h. Then, Alamar Blue (20 uL/well) (Invitrogen, Cat DAL1100) was added for 6 h, and the plates were read with a fluorescence microplate reader at 546/580 nm (excitation/emission). For PBMC proliferation, cells were plated and activated as above but incubated for only 16 h prior to addition of Alamar Blue. Plates were read after 6 h.", "values": [{"smiles": "O=C1CCC(C2CCCCC2)CC1", "outcome": "inactive"}, {"smiles": "CC(C)(C)c1csc(-c2cc3cc(OCc4ccccc4CC(=O)O)ccc3o2)n1", "AC50": "17.3 µM (active)"}, {"smiles": "CCO[Si](CCCNC(N)=O)(OCC)OCC", "outcome": "inactive"}, {"smiles": "O=C(O)Cc1cc(I)c(Oc2ccc(O)c(I)c2)c(I)c1", "outcome": "inactive"}, {"smiles": "CC(C)(C)c1cc(/C=C2\\SC(N)=NC2=O)cc(C(C)(C)C)c1O", "AC50": "27.5 µM (active)"}, {"smiles": "Clc1ccccc1C(c1ccccc1)(c1ccccc1)n1ccnc1", "AC50": "15.7 µM (active)"}, {"smiles": "CN1C(=O)N(c2ccccc2Br)Cc2cnc(Nc3ccc4c(c3)OCC(CO)O4)nc21", "note": "(stereo not given)", "AC50": "9 µM (active)"}, {"smiles": "O=C(OCCCCCCOC(=O)c1ccccc1)c1ccccc1", "outcome": "inactive"}, {"smiles": "CCCCCCCCCCCCO", "AC50": "31.3 µM (active)"}, {"smiles": "C[C@]12CC[C@@H]3c4ccc(O)cc4CC[C@H]3[C@@H]1CCC2=O", "AC50": "31.7 µM (active)"}, {"smiles": "CC(C)(O)c1ccc(CNC(=O)c2cccnc2Oc2ccc3nonc3c2)cc1", "outcome": "inactive"}, {"smiles": "CCCCCc1ccc(N)cc1", "AC50": "14.5 µM (active)"}, {"smiles": "Cc1cc(F)ccc1-c1cc(N2CC[C@@H](O)[C@H]2CO)ncc1N(C)C(=O)C(C)(C)c1cc(C(F)(F)F)cc(C(F)(F)F)c1", "AC50": "9.43 µM (active)"}, {"smiles": "Cc1cc2c(cc1C(F)(F)F)N(C(=O)Nc1ccc(Oc3cccnc3C)nc1)CC2", "AC50": "18.4 µM (active)"}, {"smiles": "O=C1O[C@H]([C@@H](O)CO)C(O)=C1O", "outcome": "inactive"}, {"smiles": "c1ccc2n[nH]nc2c1", "outcome": "inactive"}, {"smiles": "Oc1ccc2ccccc2c1", "outcome": "inactive"}, {"smiles": "CC/C(=C(/CC)c1ccc(O)cc1)c1ccc(O)cc1", "AC50": "27.7 µM (active)"}, {"smiles": "COc1cccc([C@H](O)C2CCN(CCc3ccc(F)cc3)CC2)c1OC", "outcome": "inactive"}, {"smiles": "Clc1cc(Cl)c2c(c1)N=C1CCCCCN1C2", "outcome": "inactive"}, {"smiles": "CN(C)C(=O)C1(N2CCCCC2)CCN(CC[C@@]2(c3ccc(Cl)c(Cl)c3)CN(C(=O)c3ccccc3)CCO2)CC1", "AC50": "12.4 µM (active)"}, {"smiles": "CCN(Cc1cccnc1)C(=O)c1cccc(Cl)c1[C@]1(C)C(=O)N(Cc2ccc(OC)cc2OC)c2ccc(Cl)cc21", "AC50": "8.86 µM (active)"}, {"smiles": "CCCCOC(=O)CC(CC(=O)OCCCC)(OC(C)=O)C(=O)OCCCC", "outcome": "inactive"}, {"smiles": "CCCCCCCCCCCC[N+](C)(C)C", "AC50": "15.2 µM (active)"}, {"smiles": "O=CCCCC=O", "AC50": "29.5 µM (active)"}, {"smiles": "CC(=O)N1CCN(c2ccc(OC[C@H]3CO[C@](Cn4ccnc4)(c4ccc(Cl)cc4Cl)O3)cc2)CC1", "AC50": "25.2 µM (active)"}, {"smiles": "CC[C@@H]1C[C@H](N(Cc2cc(C(F)(F)F)cc(C(F)(F)F)c2)C(C)=O)c2cc(C(F)(F)F)ccc2N1C(=O)OC(C)C", "outcome": "inactive"}, {"smiles": "O=c1[nH]sc2ccccc12", "AC50": "5.39 µM (active)"}, {"smiles": "COc1ccc2cc(S(=O)(=O)N[C@H](CC(=O)N[C@H](Cc3ccc(CN4[C@H](C)CCC[C@@H]4C)cc3)C(=O)N(C)C(C)C)c3ccc4c(c3)OCO4)ccc2c1", "AC50": "24.3 µM (active)"}, {"smiles": "CCOC(=O)O[C@H](C)OC(=O)c1ccc2c(c1)cc(C(=O)NC1CCN(C(C)C)CC1)n2Cc1cc(-c2ccc(Cl)s2)on1", "AC50": "7.08 µM (active)"}, {"smiles": "CCCCCCCCCCCO", "AC50": "31 µM (active)"}, {"smiles": "CCN(CC)C(=O)c1cc(S(=O)(=O)Cc2ccccc2)c(N2CCC(c3ccccc3)CC2)cc1N(CC)CCN(C)C", "AC50": "6.27 µM (active)"}, {"smiles": "CCN(Cc1cccc(S(=O)(=O)O)c1)c1ccc(C(=C2C=CC(=[N+](CC)Cc3cccc(S(=O)(=O)O)c3)C=C2)c2ccccc2S(=O)(=O)[O-])cc1", "outcome": "inactive"}, {"smiles": "CCCC(=O)OCCC(C)C", "outcome": "inactive"}, {"smiles": "CCCCCCCC[Si](OCC)(OCC)OCC", "AC50": "23.3 µM (active)"}, {"smiles": "CN(C[C@@H](CC[N+]12CCC(C3CCCCC3)(CC1)CC2)c1ccc(Cl)c(Cl)c1)C(=O)c1cc(C(F)(F)F)cc(C(F)(F)F)c1", "AC50": "14.6 µM (active)"}, {"smiles": "CC1(C)NC(=O)N(c2ccc([N+](=O)[O-])c(C(F)(F)F)c2)C1=O", "outcome": "inactive"}, {"smiles": "C[C@]12CC[C@@H]3c4ccc(O)cc4CC[C@H]3[C@@H]1CC[C@H]2O", "AC50": "21.3 µM (active)"}, {"smiles": "O=c1c(-c2ccc(O)cc2)coc2cc(O)cc(O)c12", "AC50": "21.1 µM (active)"}, {"smiles": "NC(=O)c1nc(-c2cccc(-c3cc(F)ccc3OCC(F)(F)C(F)(F)F)c2)n[nH]1", "AC50": "22.6 µM (active)"}]}]}
